Bioassay records deposited in PubChem by National Center for Advancing Translational Sciences (NCATS).
This is a sample that favours compounds with a hit; in the whole collection about 9% have one here.
ALDH1A1 inh = qHTS Assay for Inhibitors of Aldehyde Dehydrogenase 1 (ALDH1A1); Aldehyde dehydrogenase 1A1 (Homo sapiens), P00352; Purified ALDH1A1, NADH fluorescence, propionaldehyde substrate; Potency, µM (doses to about 75.3 µM), for inactives: at the top dose activity, negative = inhibition, most hits filed as inhibitors; 220,000 tested, 7.3% active; AID 1030, 2008; active = well fitted inhibition curve with a large enough effect, not every such curve was filed as active; inconclusive = small, poorly fitted or top-dose-only effect, or another doubt; inactive = no such curve, though single readings can be large or run the other way;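 note: plate controls were no enzyme wells and a reference inhibitor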
Target sequence (P00352 whole entry, looked up): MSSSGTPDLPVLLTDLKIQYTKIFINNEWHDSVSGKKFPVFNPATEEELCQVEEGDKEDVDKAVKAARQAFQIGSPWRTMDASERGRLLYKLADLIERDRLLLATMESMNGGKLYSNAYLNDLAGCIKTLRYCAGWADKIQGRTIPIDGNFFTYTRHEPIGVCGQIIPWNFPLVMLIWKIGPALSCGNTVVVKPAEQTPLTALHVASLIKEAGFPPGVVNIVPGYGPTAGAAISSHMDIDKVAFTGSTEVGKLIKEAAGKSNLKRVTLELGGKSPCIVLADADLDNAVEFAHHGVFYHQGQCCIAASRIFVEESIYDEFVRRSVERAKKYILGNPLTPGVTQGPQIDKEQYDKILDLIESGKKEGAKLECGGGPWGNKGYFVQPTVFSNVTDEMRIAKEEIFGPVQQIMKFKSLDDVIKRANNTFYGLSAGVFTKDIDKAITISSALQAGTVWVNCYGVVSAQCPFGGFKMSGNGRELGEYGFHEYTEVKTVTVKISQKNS
HPGD inh = qHTS Assay for Inhibitors of HPGD (15-Hydroxyprostaglandin Dehydrogenase); AID 894, 2007; 150,000 tested, 4.3% active; 15-hydroxyprostaglandin dehydrogenase [NAD(+)] (Homo sapiens), P15428; Potency, µM, without a hit: at the highest dose activity change, negative = inhibition, most hits filed as inhibitors; purified HPGD, NADH fluorescence kinetic, PGE2 substrate; active = well fitted inhibition curve with a large enough effect, not every such curve was filed as active; inconclusive = small, poorly fitted or top-dose-only effect, or another doubt; inactive = no such curve, though single readings can be large or run the other way; note: % is set by controls: 0 for no effect and ±100 for the full control effect
Target sequence (P15428 whole entry, looked up): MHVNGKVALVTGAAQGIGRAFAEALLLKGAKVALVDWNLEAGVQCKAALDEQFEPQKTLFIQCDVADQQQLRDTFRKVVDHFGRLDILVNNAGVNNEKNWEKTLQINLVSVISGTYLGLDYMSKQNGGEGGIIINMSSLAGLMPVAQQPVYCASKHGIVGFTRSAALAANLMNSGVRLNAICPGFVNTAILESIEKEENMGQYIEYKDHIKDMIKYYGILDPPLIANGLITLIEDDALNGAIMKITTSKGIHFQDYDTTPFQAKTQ
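20 nM HPGD preincubated 15 min at room temperature with compound in 50 mM Tris-HCl pH 8, 0.01% Tween 20. Started with 1 mM NAD+ and 30 uM prostaglandin E2; NADH fluorescence (360/450 nm) read 5 times over 30-s intervals, last minus first.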
LMNA splice mod = qHTS Assay for Modulators of Lamin A Splicing; HeLa LMNA splicing GFP/RFP minigene ratio, 48 h; Potency, µM (series often up to 46.1 µM), for inactives: at the highest dose ratio change, negative = inhibition, actives largely listed as inhibitors; 200,000 tested, 0.01% active; AID 1487, 2009; active = well fitted inhibition curve with a large enough effect in the signal ratio, with a control signal flat, not every such curve was filed as active; inconclusive = small, poorly fitted or top-dose-only effect, or effect the other way, or a change in a side signal; the % refers to the signal ratio; note: % is set by controls: 0 for no effect and ±100 for the full control effect
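S3 HeLa cells stably expressing lamin A-EGFP splicing minigene plus DsRed2, 600 cells/well, 48 h compound exposure at 37C. Laser-scanning cytometry; analysed as GFP (500-530 nm)/RFP (575-640 nm) total intensity ratio; 0.5% DMSO vehicle.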
KinaseGlo FLuc = Counterscreen for Luciferase (Kinase-Glo TM) Inhibition; Luciferin 4-monooxygenase (Photuris pensylvanica), Q27757; Kinase-Glo luciferase, ATP luminescence, 8 min; Potency, µM (titrated, usually from 38.3 µM), inactives show at the top dose activity change, negative = inhibition, most hits filed as inhibitors; 200,000 tested, 0.28% active; AID 1379, 2008; note: % is set by controls: 0 for no effect and ±100 for the full control effect; nearly all actives have a fitted effect of over 60% in size
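Luminescence was the read-out, taken after 8-minute incubation at ambient temperature. Luciferase turned over luciferin with 10 uM ATP in imidazole pH 7.2 buffer containing KCl, MgCl2, Tween 20 and BSA.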
HttQ103 aggreg = qHTS Multiplex Assay to Identify Dual Action Probes in a Cell Model of Huntington: Aggregate Formation (GFP) | PC12 HttQ103-GFP aggregates, Acumen cytometry, 40 h | Potency, µM (doses to about 46.1 µM), for the others: at the highest dose activity change, negative = inhibition, actives largely listed as inhibitors | 220,000 tested, 1.1% active | AID 1688, 2009; note: % is set by controls: 0 for no effect and ±100 for the full control effect; nearly all actives have a fitted effect of over 60% in size
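Using laser scanning cytometry, GFP-positive aggregates were counted after lysis of PC12 cells induced with 100 nM tebufenozide to express HTT exon 1 Q103–GFP. Compounds were tested in titration.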
HTT ATP protect = qHTS Multiplex Assay to Identify Dual Action Probes in a Cell Model of Huntington: Cytoprotection (ATP); Potency, µM (highest dose often 56.4 µM), for inactives: cytoprotection (ATP increase), most hits filed as activators; PC12 HTT-Q103 induced, cytoprotection, ATP luminescence, 40 h; 230,000 tested, 0.14% active; AID 1471, 2008; note: % of control where 0% means no effect; nearly all actives have a fitted effect of over 45% in size
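Compounds added alongside 100 nM tebufenozide, which induces toxic Q103 huntingtin exon 1-GFP in stable PC12 cells; surviving cells quantified by luminescent ATP measurement. Medium: phenol red-free DMEM, 5% equine and 5% calf serum.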
An asterisk follows results filed as active; ? = inconclusive; / = not tested or not shown; ! = repeats disagree; [ ] = another dose, or the depositor's remark. Unless noted, calls come from the whole dose curve; as a rule, active = well fitted curve in the direction sought with a large enough effect; inconclusive = small, poorly fitted or top-dose-only effect, or another doubt; inactive = no such curve, though single readings can be large; an effect the other way counts as inactive or inconclusive. Potency is the fitted concentration of half-maximal effect.

SMILES	ALDH1A1 inh	HPGD inh	LMNA splice mod	KinaseGlo FLuc	HttQ103 aggreg	HTT ATP protect
CCCC(=O)c1ccc(N2CCC(C)CC2)c(F)c1	4%	14µM*	5%	-1%	14%	/
Cc1cccc(C(=O)O/N=C(\c2ccccc2)c2cccnc2)c1	16µM*	-21%	-13%	-1%	1%	4%[10 µM]
N#Cc1nccnc1S(=O)(=O)c1cccs1	0.45µM*	/	?	/	-39%[9.22 µM]	-22%[10 µM]
COc1ccc(C)cc1-n1nnnc1SCC(=O)NC(=O)NCc1ccco1	13µM*	-14%	7%	2%	4%	0%[10 µM]
COC(=O)/C=C1\NC(=O)C(C)S1 (centres undefined)	-8%	/	/	-2%	10%	-17%
C=C(C)c1cccc(C(C)(C)NC(=O)N(C)C2CCN(C)CC2)c1	3%	/	-3%[46 µM]	-2%	22%[9.22 µM]	19%[10 µM]
Cc1cccc(NC(=S)NCC(C)CSc2ccc(Cl)cc2)c1 (centres undefined)	?	/	11%[9.22 µM]	1%	?	-86%
CN(Cc1ccccc1)C(=O)c1cc(-c2ccc(Br)cc2)on1	-2%	-21%	?	-3%	-30%	-1%[10 µM]
COc1ccc(CN(Cc2ccc(C(=O)O)cc2)C(=S)Nc2ccccc2C)cc1OC	-1%	/	-9%[46 µM]	7%	8%	-14%
CC(C)(C)c1csc(N/N=C/c2cccnc2)n1	25µM*	/	?	1%	-13%	-48%
CCn1nc(C)cc1C(=O)N1CCc2c([nH]c3ccccc23)C1c1cc(F)ccc1F (centres undefined)	-7%	/	/	/	0%[9.22 µM]	-1%[10 µM]
O=C1CCCc2c1[nH]c1ccccc21	-16%	/	-5%	/	0%	-11%[10 µM]
CC(C)Cn1c(-c2ccc(F)cc2)n[nH]c1=S	?	28µM*	-15%	-1%	9%	5%[10 µM]
O=C(c1ccc(COc2ccc(Cl)cc2)cc1)N1CCCCC1	28µM*	/	5%[46 µM]	-3%	5%[9.22 µM]	-4%
O=C(CCCN1C(=O)CSc2ncccc21)N1CCN(Cc2ccccc2)CC1	22µM*	-3%	-19%	0%	-13%	-10%[10 µM]
O=[N+]([O-])c1ccccc1S(=O)(=O)NCCc1ccncc1	18µM*	/	22%[9.22 µM]	2%	-12%	-2%
O=C(NN=C1CCCCCC1)c1cc(-c2ccccc2)nc2ccccc12	0%	-3%	4%	-3%	1%	11%
COc1ccccc1Cn1nnc2c(=O)[nH]c(C3CCN(C(=O)c4ccccc4Cl)CC3)nc21	?	14µM*	19%	4%	-16%	-17%
CCOC(=O)/C=C/C(=O)OCC(=O)Nc1ccc(Cl)cn1	?	-14%	6%	-1%	13%	-21%
S=c1cnc2ccccc2[nH]1	3.2µM*	/	0%[46 µM]	4%	-4%[9.22 µM]	-3%
Cc1ccccc1OC(C)C(=O)NC1CCCC1 (centres undefined)	-3%	13µM*	6%	1%	-12%	2%
CCOC(=O)c1ccccc1NC(=O)CSc1c(C)cnc2c1c(=O)n(C)c(=O)n2C	/	/	-8%[46 µM]	/	/	/
COc1cccc(-n2c(C)cc(/C=C3/C(=N)N4C(=NC3=O)SN=C4S(C)(=O)=O)c2C)c1	32µM*	/	/	1%	5%	-66%
CS(=O)(=O)Nc1ccc(C(=O)Nc2ccc(S(=O)(=O)N3CCCC3)cc2)cc1	25µM*	/	-15%[9.22 µM]	-1%	7%	-32%
O=C1/C(=C/c2ccncc2)SC(=S)N1Nc1ccccc1	/	/	/	/	1%[9.22 µM]	-14%[10 µM]
SMILES	ALDH1A1 inh	HPGD inh	LMNA splice mod	KinaseGlo FLuc	HttQ103 aggreg	HTT ATP protect
O=C(c1ccc(Cl)cc1Cl)C1(n2cncn2)Oc2ccccc2C1O (centres undefined)	-3%	-12%	1%	1%	-17%	-27%
COc1ccc2c(c1)-c1nc(NC(=O)c3ccco3)sc1CC2	?	-23%	?	0%	-19%	-37%[10 µM]
COCCn1c(C)cc(C(=O)COC(=O)c2ccc3c(c2)NC(=O)CS3)c1C	-2%	-24%	-1%	1%	?	-11%[10 µM]
CCCn1nc(C(=O)Nc2ccc(S(=O)(=O)Nc3nccs3)cc2)c2ccccc2c1=O	?	-8%	-4%	-5%	-15%	-7%
O=C(CSc1ccc(-c2ccc(F)cc2)nn1)N1CCCCC1	-12%	16µM*	7%	4%	4%	-6%
COc1cc(/C=N/NC(=S)Nc2cccc(S(=O)(=O)N(C)C)c2)cc(OC)c1O	22µM*	-26%	?	-3%	6%	?
CN(C)CC/C=C1\c2ccccc2COc2ccccc21	18µM*!	-8%	?	-2%	-12%	?
Cc1nn(-c2nc3ccccc3[nH]2)c(=O)c2ccccc12	-9%	/	-9%[46 µM]	1.4µM*	3%	-98%[10 µM]
CC(C)(C)C(=O)O/N=C(\N)c1c(Cl)cccc1Cl	/	/	/	/	-13%[9.22 µM]	12%[10 µM]
O=S(=O)(c1ccc2ccccc2c1)N1CCN(C2CCN(Cc3ccccc3)CC2)CC1	?	-2%	-9%	-1%	4%	-17%
CCOc1ccc(N2C(=O)CC(Sc3nccc(C)n3)C2=O)cc1 (centres undefined)	?	-5%	10%	-1%	5%	-6%[0.074 µM]
Cc1ccc(C)c(N2CCN(C(=O)CSc3ccsc3[N+](=O)[O-])CC2)c1	11µM*	?	?	4%	-1%	35%[10 µM]
CCn1c(=S)[nH]c2scc(-c3cccs3)c2c1=O	14µM*	/	12%[46 µM]	0%	?	-10%[10 µM]
CCOC(=O)c1nn(-c2ccccc2)c(=O)c2c(N)scc12	?	-20%	-4%	-1%	3%	-10%[10 µM]
Fc1ccc(-n2c(-c3ccc4c(c3)OCO4)n[nH]c2=S)cc1Cl	?	10µM*	-13%	1%	12%	8%[10 µM]
CN(C)c1ccc(/C=C2/C(=O)Nc3ccccc32)cc1	?	-24%	/	-9%	/	-76%
CC(C)OC(=O)c1cccc(C(=O)OCc2ccco2)n1	8.9µM*	-7%	?	-10%	31%	-26%
Cc1cccc(/C(N)=N/OC(=O)c2ccc(F)cc2)c1	9%	-20%	-3%	11µM*	?	/
Cc1noc(C)c1S(=O)(=O)N1CCC(C(=O)NC2CCCc3ccccc32)CC1 (centres undefined)	2%	-3%	-3%	19%	7%	-7%
O=S(=O)(Nc1cccc(S(=O)(=O)N2CCCCCC2)c1)c1ccccc1	2µM*	/	/	-1%	10%[9.22 µM]	6%[10 µM]
